The values below come from PubChem BioAssay AID772 (SRMLSC, 2007).

About 20 (0.6%) of roughly 3,300 compounds were called active.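 Rule for the calls: active = growth inhibition above 90%, meaning viable cell count cut by more than 90% versus vehicle controls; inactive = growth inhibition below 90%.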 The sample as a whole holds a higher share of actives than the screen did.

This experiment is described as follows: HT29 colon tumor cell growth inhibition, primary screen, imaging, high content imaging, 72 h, CellTiter-Glo (AID 772).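 For condensed nuclei: condensed means nuclear area below control median minus 1.5 SD.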 As to conditions: HCS imaging cell count, at 10 µM, stronger effect = higher value; for condensed nuclei: measured here: percent cells with condensed nuclei. On the technique in general: In ATP-based viability assays light output follows the ATP content of the culture.

Where [1] appears, read: measured here: ATP CellTiter-Glo viability.

Consider `Cc1ccc2[nH]c3c(N4CCN(Cc5ccc6c(c5)OCO6)CC4)ncnc3c2c1`, for which the growth inhibition is 73.7% (inactive) and the condensed nuclei was found to be 29.9%. The growth inhibition under setting [1] is 96.6%.

Consider `Cc1cc(=O)oc(C)c1C(=O)NCC1CCCO1` (centres undefined), for which the growth inhibition was 13.8% (inactive) and the condensed nuclei was found to be 7.86%. Also, under setting [1], the growth inhibition is 8.51%.

As for `CCCCCCc1cc2cc(-c3nnc(-c4ccccc4O)o3)c(=O)oc2cc1O`, the growth inhibition is 23.4% (inactive) and the condensed nuclei came to 4.18%. The growth inhibition under setting [1] is 12.5%.

On to `CC(C)(C)C1=Nn2c(nnc2-c2ccccn2)SC1`, for which the growth inhibition is -24.5% (inactive) and the condensed nuclei came to 2.89%. Further, the growth inhibition under setting [1] came out at -54.2%.

In the case of `CCN(CC)CCOC(=O)c1c(C)n(C)c2ccc(OC)cc12`, the growth inhibition is -57.1% (inactive) and the condensed nuclei turned out to be 3.82%. The growth inhibition under setting [1] worked out at -23%.

As to `c1ccc(Cc2nn[nH]n2)cc1`, the growth inhibition is 14.9% (inactive) and the condensed nuclei was determined as 4.71%. Moreover, the growth inhibition under setting [1] came to -16.9%.

Consider `COc1ccc(N2CCN(c3oc(COc4ccc(Cl)cc4)nc3C#N)CC2)cc1`, for which the growth inhibition is 92.4% (active) and the condensed nuclei stood at 23.8%. In addition, the growth inhibition under setting [1] was determined as 87.2%.

In the case of `COC(=O)C(NC(=O)c1ccccc1)(Nc1nccs1)C(F)(F)F` (centres undefined), the growth inhibition was 60.8% (inactive) and the condensed nuclei amounted to 9.01%. Also, under setting [1], the growth inhibition is 20.8%.

For `CCOC(=O)C(Oc1ccc(=O)[nH]n1)C(C)=O` (centres undefined), the growth inhibition was -6.93% (inactive) and the condensed nuclei stood at 3.6%. Also, the growth inhibition under setting [1] worked out at -59.3%.

In the case of `CC(=O)C1=C(NC(=O)c2ccccc2F)C[C@@H]2[C@H]1C2(C)C`, the growth inhibition is -1.88% (inactive) and the condensed nuclei worked out at 2.19%. In addition, under setting [1], the growth inhibition is -28.5%.

On to `CN(C)CC(O)COc1ccc(-c2ccc(C#N)cc2)cc1` (centres undefined), for which the growth inhibition is 90.2% (active) and the condensed nuclei came to 7.89%. In addition, the growth inhibition under setting [1] came out at 86%.

`COc1ccccc1C(=O)N1CCCC1(C#N)c1ccccc1` (centres undefined): the growth inhibition was -76.6% (inactive) and the condensed nuclei stood at 2.93%. In addition, the growth inhibition under setting [1] was -54.8%.

Regarding `COc1cccc(-c2nnc3sc(-c4ccc(Cl)cc4)nn23)c1`, the growth inhibition is -127% (inactive) and the condensed nuclei was determined as 8.69%. Besides, the growth inhibition under setting [1] was -46.5%.

Consider `O=C(NC1CCS(=O)(=O)C1)N1CCCCC1` (centres undefined), for which the growth inhibition was 28.2% (inactive) and the condensed nuclei was determined as 9.88%. Also, under setting [1], the growth inhibition was 4.61%.

Turning to `Cc1nc(NCCCO)c(C#N)c2c1COC(C)(C)C2`, the growth inhibition is 26.3% (inactive) and the condensed nuclei was 5.86%. The growth inhibition under setting [1] turned out to be -0.61%.

Consider `C=CCOC(=O)C(C#N)c1nc2ccccc2nc1N1CCN(c2ccccc2OCC)CC1` (centres undefined), for which the growth inhibition is -8.05% (inactive) and the condensed nuclei was 3.97%. In addition, the growth inhibition under setting [1] was -23.8%.

`Cc1c(CCC#N)c(N2CCN(C3CCCCC3)CC2)n2c(nc3ccccc32)c1C#N`: the growth inhibition is 32.8% (inactive) and the condensed nuclei stood at 10.6%. The growth inhibition under setting [1] was -4.95%.

With `CCN(CC)CCN1C(=O)C(O)=C(C(=O)c2ccco2)C1c1ccccn1` (centres undefined), the growth inhibition is -51.4% (inactive) and the condensed nuclei is 2.14%. For the same compound, the growth inhibition under setting [1] turned out to be -77%.
